Data on 31 molecules can be found in article PMC5540273 (PLoS ONE, 2017).
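Also: KINOMEscan kinase panel screen.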

The assay deals with CSNK1G3. The conditions noted are these: concentration: 1 μM, replicates: in singlicate; n = 1.
With `Cc1ccc(C)c(NC(=O)NC2CCN(c3ccnc(Nc4ccc(F)cc4)n3)C2)c1` (stereo not shown) [GSK1379720], the “%Inh” value worked out at 12%.

For the molecule `Cl.Cl.NCC(NC(=O)c1cc(-c2ccccc2)c(-c2ccnc3[nH]ccc23)s1)c1ccccc1` (stereo not shown) [GSK1321561], the “%Inh” value was found to be 81%. As for `CN(C)Cc1ccc(-c2ccc3c(Nc4ccc(Oc5ccccn5)cc4)ccnc3c2)o1` [GW567148], the “%Inh” value was 0%. As for `COc1cccc(C(=O)Nc2cccc(Oc3ccc4nc(NC(=O)C5CC5)cn4n3)c2)c1`, the figure is 30%.

In the case of `CNC(=O)c1ccccc1Nc1nc(Nc2ccc(N3CCOCC3)cc2)ncc1Cl.Cl` [GSK1576028], the “%Inh” value worked out at 56%. With `C[C@@H]1CC[C@@H](C(=O)Nc2ccccc2)CN1c1cc(-c2ccc3c(N)n[nH]c3c2)nc(N)n1` [GSK2286062] the figure was 14%.

In the case of `Cn1cc(-c2ccc3c(c2)CCN3C(=O)Cc2cccc(Cl)c2)c2c(N)ncnc21` [GSK2606590], the “%Inh” value turned out to be 29%. With `FC(F)(F)c1ccc(/C=C/c2cncnc2Nc2ccc3[nH]c(Cc4ccccc4)nc3c2)cc1` [GW709199] the figure was 4%.

Regarding `COc1cccc(NC(=O)NC2CCN(c3ccnc(Nc4cc(OC)c(OC)c(OC)c4)n3)C2)c1` (stereo not shown) [GSK1379763], the “%Inh” value came out at 14%. On to `Fc1ccc(-c2ncn(C3CCNCC3)c2-c2ccnc(Oc3ccc(-c4ccccc4)cc3)n2)cc1` [SB-245391], for which the “%Inh” value is 49%. With `Oc1cc(Nc2ccnc3cc(I)ccc23)ccc1F` [GW552771] the figure was 0%; with `COC(=O)Nc1nc2ccc(Oc3ccc(NC(=O)Nc4cc(C(F)(F)F)ccc4F)cc3)cc2n1C.Cl` [GW692089], 12%; with `CC(=O)N1CCN(c2ccc(Nc3nccc(-c4sc(C(C)C)nc4-c4cccc(NS(=O)(=O)c5cccc(Cl)c5)c4)n3)cn2)CC1` [GSK1660437], 10%. With `Cl.Cl.NCC(C(=O)Nc1cc(Br)c(-c2ccnc3[nH]ccc23)s1)c1ccccc1` (stereo not shown) [GSK1269851] the figure was 35%.

In the case of `CC(C)(C)c1ccc2nccc(Nc3cccc(O)c3)c2c1` [GW856795], the “%Inh” value stood at 0%. With `NCCCC(NC(=O)c1cc(Br)c(-c2ccnc3[nH]ccc23)s1)c1ccccc1.O=C(O)C(F)(F)F.O=C(O)C(F)(F)F` (stereo not shown) [GSK1287544] the figure was 94.8%; with `Cl.c1ccc(-c2ccc3c(Nc4ccc5[nH]ncc5c4)ccnc3c2)nc1` [GW440137], 30%. As for `c1ccc(Oc2ccc(Nc3ccnc4cc(-c5ccc(CNCCN6CCOCC6)o5)ccc34)cc2)nc1` [GW567145], the figure is 13%; as for `O=C(Nc1cccc(Oc2ccc3nc(NC(=O)C4CC4)cn3n2)c1)c1ccccc1C(F)(F)F`, 26%; as for `CC(C)c1nc(-c2cccc(NS(=O)(=O)c3c(F)cccc3F)c2F)c(-c2ccnc(Nc3ccc(N4CCOCC4)nc3)n2)s1` [GSK2008607], 6%. `Nc1ncc(-c2cccnc2)c2scc(-c3ccc4c(c3)CCN4C(=O)Cc3ccccc3)c12` [GSK683281]: the “%Inh” value is given as 58%.

On to `Cn1cc(-c2ccc3c(c2)CCN3C(=O)Cc2cccc(F)c2)c2c(N)ncnc21` [GSK2603358], for which the “%Inh” value is 38%. With `Cl.NC(=O)c1cccc(Nc2nccc(Nc3ccc(Oc4c(Cl)cccc4Cl)c(Cl)c3)n2)c1` [GW659009] the figure was 7%; with `COCCOCCOc1cc2ncc3c4ccc(C#N)cc4[nH]c3c2cc1OC`, 17%. For the molecule `COc1cccc(-c2ccc3c(NC(=O)C4CC4)n[nH]c3n2)c1` [SB-710903], the “%Inh” value came out at 10%. Take `Nc1ncc(-c2ccc3nccc(-c4ccncc4)c3c2)cc1S(=O)(=O)N1CCOCC1` [GSK1627798]: the “%Inh” value worked out at 8%.

For `Cc1ccc(C(=O)N2CC[C@@H](O)C2)cc1-n1c(C)cc(OCc2ccc(F)cc2F)c(Br)c1=O`, the “%Inh” value is on record as 0%. For the molecule `O=C(O)C(F)(F)F.O=C(O)C(F)(F)F.O=c1[nH]ccc2nc(N[C@@H]3CCCNC3)nc(Nc3ccc(S(=O)(=O)N4CCOCC4)cc3)c12` [GSK2177277], the “%Inh” value is reported as 99.2%.

For `COc1cc(Nc2nccc(-c3c(-c4cccc(NC(=O)c5c(F)cccc5F)c4)nn4ncccc34)n2)cc(OC)c1OC` [GSK327238], the “%Inh” value was found to be 20%.

For the molecule `COc1cccc(C2=C(Nc3ccc(Cl)c(C(=O)O)c3)C(=O)NC2=O)c1` [SB-390769], the “%Inh” value was determined as 0%. Regarding `Cc1ccc(C(=O)Nc2ccc(Nc3ccnc4cc(-c5nccs5)ccc34)cc2O)cc1.Cl` [GW494702], the “%Inh” value was 4%.
